In the library only some 5.7% were active in any assay of this set; here they are far more common.
hcDAF12 agonist – H. contortus DAF-12 nuclear receptor activators, primary screen, cell-based, luminescence, HEK293, lit1-tk-luc reporter; AID 652067, 2013; HEK293 hcDAF-12 lit1-tk-luc reporter; 0% DMSO, 100% Δ7-dafachronic acid; 370,000 tested, 1.4% active; activation, % at 6.8 µM;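 active means activation above the mean of all tested compounds plus 3 SD, cut at about 5.5% in these data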
ssDAF12 agonist – S. stercoralis DAF-12 nuclear receptor activators, primary screen, cell-based, luminescence, HEK293, GRIP1 co-expression, lit1-tk-luc | HEK293 ssDAF-12/GRIP1 lit1-tk-luc reporter; % of 3 µM dafachronic acid response | activation, % at 6.8 µM | 370,000 tested, 1% active | AID 652126, 2013;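 active means activation above the mean over all tested compounds plus 3 SD, cut at about 0.9% in these data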
DAX1 inh-1 – DAX1 (NR0B1) inhibitors, primary screen, cell-based, HEK293, Gal4-DAX1, luciferase luminescence | Nuclear receptor subfamily 0 group B member 1 (Homo sapiens), P51843 | HEK293 Gal4-DAX1 luciferase reporter | inhibition, % at 6.75 µM | 340,000 tested, 0.99% active | AID 504766, 2011;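 active means inhibition above the mean over all tested compounds plus 3 SD, cut at about 4.2% in these data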;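 further: inhibition shows as a rise in luminescence from relieved DAX1 repression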
DAX1 inh-2 – DAX1 (NR0B1) inhibitors on StAR promoter, primary screen, cell-based, luminescence, SF-1 (NR5A1), full-length DAX-1; HEK293T StAR-luciferase reporter, SF-1/DAX-1 repression relief; inhibition, % at 6.8 µM; 370,000 tested, 1.1% active; AID 652010, 2013;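 active means inhibition above the mean over all tested compounds plus 3 SD, cut at about 3.6% in these data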;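 further: higher inhibition means more luminescence from relief of DAX-1 repression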
hgDAF12 agonist – H. glycines DAF-12 receptor agonists, primary screen, cell-based, luminescence, HEK293, GAL4 fusion, UAS-luciferase; activation, % at 6.8 µM; HEK293 GAL4-hgDAF12 UAS-luciferase reporter, agonist luminescence; normalized to butyrate control; Nuclear hormone receptor DAF-12 (Heterodera glycines), GAL4 fusion; 370,000 tested, 1.8% active; AID 687014, 2013;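 active means activation above a cutoff set at the mean of all screened compounds plus 3 SD, cut at about 10% in these data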
AHR activator – AHR activators, primary screen, cell-based, luminescence, luciferase reporter, human | Aryl hydrocarbon receptor (Homo sapiens), P35869 | AHR-responsive luciferase reporter cells | activation, % at 5 µM | 320,000 tested, 2.5% active | AID 2796, 2010; in the data active means activation above about 47%
Target sequence (P35869 whole entry, looked up): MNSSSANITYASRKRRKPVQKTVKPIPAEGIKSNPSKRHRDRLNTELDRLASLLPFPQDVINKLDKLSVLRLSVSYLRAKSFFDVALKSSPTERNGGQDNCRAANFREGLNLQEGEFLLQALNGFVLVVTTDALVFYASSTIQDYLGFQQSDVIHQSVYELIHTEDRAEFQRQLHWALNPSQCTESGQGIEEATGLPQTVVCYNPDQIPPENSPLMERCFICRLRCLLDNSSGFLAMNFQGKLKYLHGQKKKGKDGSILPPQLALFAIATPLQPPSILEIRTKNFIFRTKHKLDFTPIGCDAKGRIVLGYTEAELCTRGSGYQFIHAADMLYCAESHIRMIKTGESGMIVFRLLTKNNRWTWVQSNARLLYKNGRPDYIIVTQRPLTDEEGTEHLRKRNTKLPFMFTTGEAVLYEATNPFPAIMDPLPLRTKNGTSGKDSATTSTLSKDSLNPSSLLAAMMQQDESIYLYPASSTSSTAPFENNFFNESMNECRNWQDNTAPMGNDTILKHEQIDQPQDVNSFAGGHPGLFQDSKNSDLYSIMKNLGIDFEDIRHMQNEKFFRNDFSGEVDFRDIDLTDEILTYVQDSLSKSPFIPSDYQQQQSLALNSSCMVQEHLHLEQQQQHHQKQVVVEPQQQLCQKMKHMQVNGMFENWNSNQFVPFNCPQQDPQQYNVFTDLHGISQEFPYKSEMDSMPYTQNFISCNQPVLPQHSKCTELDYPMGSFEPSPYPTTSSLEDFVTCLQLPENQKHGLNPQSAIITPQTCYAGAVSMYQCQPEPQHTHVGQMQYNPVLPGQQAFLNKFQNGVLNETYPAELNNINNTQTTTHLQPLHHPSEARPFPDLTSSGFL
Of the large screens only hits and unclear results are named; the others gave an inactive call.

CCc1nonc1NC(=O)c1oc2ccc(F)cc2c1C	AHR activator 61
CCOC(=O)c1c(Nc2ccc(Cl)cc2)sc(/C=C2\C=Nc3ccccc32)c1O	none
COc1ccc(NC(=O)Nc2ccc3[nH]ccc3c2)cc1	none (no result: DAX1 inh-1)
O=C(Nc1ccc(Br)c(C(F)(F)F)c1)c1ccccc1	AHR activator 51
Cc1ccc(NC(=S)Nc2cccc3ccccc23)cc1	ssDAF12 agonist 1.0
Cc1cc(C)nc(N/N=C/c2c[nH]c3ccccc23)n1	none
CC1CCCC(C)N1CCCNC(=O)C1CCCN(S(=O)(=O)N2CCCCC2)C1 (configuration not stated)	none (no result: AHR activator)
COCCCNC(=O)C[C@H]1C[C@@]2(C(=O)OC)C(=C[C@H](C(C)(C)C)O[C@@H]2C)N(CCc2ccc(OC)c(OC)c2)C1=O	none (no result: DAX1 inh-1, AHR activator)
CN1CCN(C(=O)CNc2ccc(C(F)(F)F)cc2[N+](=O)[O-])CC1	hcDAF12 agonist 5.8
O=C1c2ccccc2NC2(CCCC2)N1O	none
O=C(NC1CCCC1)C(c1ccco1)N1CCC(O)(c2ccc(Cl)cc2)CC1 (configuration not stated)	none (no result: DAX1 inh-1, AHR activator)
COc1ccc(C(Nc2cc(C)ccn2)c2ccc3ccc(C)nc3c2O)cc1 (configuration not stated)	none
Cc1ccc(C=Nc2ccccc2C(N)=O)s1	AHR activator 55
CC(C)n1cc(CN2CCCC(CO)(Cc3cccc(Cl)c3)C2)cn1 (configuration not stated)	none
COc1ccc(-c2nn(-c3ccccc3)cc2/C=N/O)cc1OC	none
CC1CCN(C(=O)COc2ccc3ccccc3c2Br)CC1	DAX1 inh-2 4.2
CCCCCN(C(=O)CCC(=O)OC(C)C(=O)c1ccc(CC)cc1)c1c(N)n(CCCC)c(=O)[nH]c1=O (configuration not stated)	none (no result: AHR activator)
COCCCNC(=O)CNC(=S)N(Cc1ccc(F)cc1)C1CCCCC1	ssDAF12 agonist 1.2
Cc1ccc(CSc2nc3ncccc3[nH]2)cc1	hgDAF12 agonist 13
Nc1ccccc1-c1ccccc1N	none
O=C(O)CCCCC1SCC2NC(=O)NC21 (configuration not stated)	DAX1 inh-1 5.8
COc1cc2c(cc1NC(=O)C(C)N1CCN(S(=O)(=O)c3ccc(C)c(C)c3)CC1)oc1ccccc12 (configuration not stated)	AHR activator 59
O=C(CCc1nc2ccccc2c(=O)[nH]1)Nc1cc(C(F)(F)F)ccc1N1CCCC1	none
O=C(COC(=O)C1=COCCO1)Nc1ccccc1	DAX1 inh-1 4.4
NC(=O)c1ccsc1NC(=O)COC(=O)c1cccnc1Cl	hgDAF12 agonist 11
Cc1ccc(C(=O)O/N=C(\N)c2ccccn2)c(C)c1	none
c1ccc(-c2nn3cnnc3c3ccccc23)cc1	none
CC1CCCC(C)N1C(=O)c1ccccc1 (configuration not stated)	none (no result: DAX1 inh-1, AHR activator)
CCC(=O)Nc1ccc(S(=O)(=O)Nc2c(C)nc3nc[nH]n3c2=O)cc1	none
O=C(NNC(=O)C1[C@H]2CCCC[C@@H]12)Nc1cccc2ccccc12 (some centres not stated)	none
O=C(Nc1ncnc2sc3c(c12)CCC3)c1ccco1	none
Cc1ccc(C(=O)N2CCC(C)CC2)cc1C	ssDAF12 agonist 2.2
C[C@@H](NC(=O)c1nc[nH]c1C(=O)NCc1ccc(CNC(=O)OC(C)(C)C)cc1)c1ccccc1	none
Cc1cccc(NC(=S)NNC(=O)c2csc3c2CCCC3)c1	hgDAF12 agonist 11
O=C(Nc1ccc(-c2csc(Nc3ccc(Cl)cc3)n2)cc1)c1cc([N+](=O)[O-])cc(C(F)(F)F)c1	none
Fc1ccccc1Nc1nc(NCc2ccco2)nc(N2CCOCC2)n1	AHR activator 54
Cc1occc1C(=O)N/N=C/c1c(O)ccc2ccccc12	none
CC1(C(=O)NC2CCN(Cc3ccccc3)CC2)CCN1Cc1ccc2ccccc2c1 (configuration not stated)	none (no result: DAX1 inh-1, AHR activator)
Cc1occc1-c1nnc(SCC(=O)N2CCCCC2C)o1 (configuration not stated)	none
O=C(O)c1ccccc1-n1c2ccccc2c2ccccc21	none
CCN(CC)C(=S)Nc1ccc(Cl)c(Cl)c1	none
O=C(Nc1ccccc1)C1CCN(S(=O)(=O)c2ccc3c(c2)OCCO3)CC1	none
Cc1ccnc(SCc2nc3ccccc3s2)n1	hcDAF12 agonist 5.8
CCCc1ccc(C(=O)NNc2cccc(C)c2)cc1	none
Cc1cc(C(=O)NNC(=O)/C=C/c2ccco2)c(C)o1	none (no result: AHR activator)
NC(=O)N=Nc1c(O)[nH]c2c(Br)cc(Br)cc12	AHR activator 50 (no result: hcDAF12 agonist, ssDAF12 agonist, DAX1 inh-1, DAX1 inh-2, hgDAF12 agonist)
COc1cccc(CNC(=O)C2CCCN(c3cnccn3)C2)c1 (configuration not stated)	none
OC(COc1ccc2ccccc2c1Br)Cn1ccnc1 (configuration not stated)	AHR activator 70
O=C(C(=O)N1CCC(CNS(=O)(=O)c2cccc3ccccc23)CC1)c1cccs1	none (no result: DAX1 inh-1, AHR activator)
COc1ccc(NC(=O)c2cc(C(C)C)on2)cc1OC	DAX1 inh-1 5.0
Fc1ccc(NC(=S)Nc2cccc3cnccc23)cc1	none
COC(=O)c1ccc2nc(-c3ccc(F)cc3)c(CC3CCCCC3)n2c1	ssDAF12 agonist 1.1 (no result: DAX1 inh-1, AHR activator)
Cc1cc(/C=C2\C(=N)N3N=CSC3=NC2=O)c(C)n1Cc1ccccc1	DAX1 inh-1 5.4
Cc1cc(NC(=O)CSc2nc(C(C)C)nc3sc4c(c23)CCCC4)no1	ssDAF12 agonist 1.3
O=C(CCNc1cccc(Cl)c1)c1cccs1	ssDAF12 agonist 1.4
CCOc1ccc(OCc2cccc(C(=O)N3CCCC3)c2)cc1	DAX1 inh-2 4.2
O=C(c1cc2cc(F)ccc2[nH]1)N1CCC(Cc2ccccc2)CC1	ssDAF12 agonist 0.9

High-throughput results (PubChem BioAssay)
